The nature of assay [1]: qHTS to identify inhibitors of the type 1 interferon - major histocompatibility complex class I in skeletal muscle: primary screen against the NCATS Mechanism Interrogation Plate v5.0 (MIPE) Libary (AID 1347411).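 For activity change, negative = inhibition: plate controls were vehicle for no effect and reference inhibitor for full effect.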 Note: nearly all actives have a fitted effect of over 65% in size. Note: potency is the fitted concentration of half-maximal effect. In short, it runs like this: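 Luminescence from HiBiT-tagged endogenous HLA-B*08:01 served as the MHC class I read-out. CRISPR-engineered C25cl48 human myoblasts received 4.0 ng/ml IFN-beta plus compound for 24 hrs, with an 11-point, 1:3 series topping at 46 uM final.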
A general note: qHTS replaces the single test concentration by a dilution series.

Assay [2] in a line: Primary qHTS for inhibitors of nuclear receptor binding SET domain protein 2 (NSD2) in an isogenic RCH-ACV NSD2 p.E1099K mutant (9B) (AID 1645876). Note: potency is the fitted concentration of half-maximal effect; nearly all actives have a fitted effect of over 70% in size.
A short description of assay [3]: Primary qHTS for inhibitors of nuclear receptor binding SET domain protein 2 (NSD2) in an RCH-ACV wild type WT cells (2C) (AID 1645877). Note: potency is the fitted concentration of half-maximal effect; nearly all actives have a fitted effect of over 70% in size.
Assay [4] deals with Glutathione peroxidase 1 (Homo sapiens) (UniProt P07203). Briefly: Primary qHTS Assay for Inhibitors of Recombinant Selenoprotein Glutathione Peroxidase 1 (GPX1) (AID 1845191). Note: % is set by controls: 0 for no effect and ±100 for the full control effect; nearly all actives have a fitted effect of over 65% in size. In short, it runs like this:
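Recombinant GPX1 (10 nM final) was preincubated with compound for 30 min at room temperature, then reacted with 1 mM GSH, 0.5 mM CHP, 0.5 mM NADPH and 100 nM glutathione reductase; NADPH fluorescence (340/450 nm) was read at 0 and 15 min.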

Assay [5] concerns the target Phospholipid hydroperoxide glutathione peroxidase GPX4 (Homo sapiens) (UniProt P36969). Put plainly: Primary qHTS Assay for Inhibitors of Recombinant Selenoprotein Glutathione Peroxidase 4 (GPX4) (AID 1845192). Note: nearly all actives have a fitted effect of over 65% in size. Particulars: outcome: dose series up to 50 µM unless noted. In short, it runs like this:
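GR-coupled readout: 100 nM GR, 1 mM GSH, 0.5 mM NADPH; NADPH fluorescence (ex 340/em 450 nm) read at t=0 and after 15 min RT. GPX4 200 nM, preincubated 30 min with compound; substrate 0.5 mM CHP.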

The nature of assay [6]: qHTS drug screen for cell cycle checkpoint inhibitors in PARPi-resistant BRCA-mutant ovarian cancer cell lines. (AID 1963452; calls by dose curve; note: potency is the fitted concentration of half-maximal effect). Particulars: PEO1/OlaR viability, CellTiter-Glo luminescence, 96 h; for Z-AUC: stronger effect = lower value. In short, it runs like this: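 PEO1, PEO4 and PEO1/OlaR ovarian cancer cells, 600 per well, exposed 96 h at 37C to a dilution series. Viability read by CellTiter-Glo luminescence, normalized to DMSO and empty wells; activity summarized as Z-AUC.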

The nature of assay [7]: qHTS assay to identify inhibitors of the type 1 interferon - major histocompatibility complex class I in skeletal muscle: Counter screen cell viability and HiBit confirmation (AID 1347412). For activity change, negative = inhibition: % is set by controls: 0 for no effect and ±100 for the full control effect. For all read-outs here: nearly all actives have a fitted effect of over 60% in size. Note: potency is the fitted concentration of half-maximal effect. Conditions: iHSKM muscle cells + IFN-b, HiBiT or CellTiter-Glo, 24 h; for Potency: HiBiT; for activity change, negative = inhibition: Viability, at 45.9 µM (top of the series). In short, it runs like this: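 CRISPR HLA-B*08:01-HiBit immortalized human myoblasts (C25cl48) stimulated with 4 ng/ml IFN-beta and compounds (12-point 1:3, top 46 uM final) for 24 h at 37 C. Duplicate plates read by HiBit lytic luminescence or CellTiter Glo ATP.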

A short description of assay [8]: HPAF-II 24hr Apoptosis Induction qHTS against the NCATS CANVASS Library (AID 1347356). Note: 0% is about no effect. In short, it runs like this:
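Luminescent caspase-3/7 signal (DEVD substrate, Caspase-Glo) served as read-out, taken 15 min after reagent addition to HPAF-II cells exposed 24 h to compounds.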

Assay [9] can be described thus: HEK293 18hr Apoptosis Induction qHTS against the NCATS CANVASS Library (AID 1347357). Note: 0% is about no effect. In short, it runs like this:
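HEK293 cells (500/well, DMEM + 10% FBS) treated with an 11-point series for 18 h at 37 degrees C. Caspase-3/7 activity read by Caspase-Glo luminescence after 15 min at room temperature.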

Assay [10] is described as follows: HEK293 24hr Apoptosis Induction qHTS against the NCATS CANVASS Library (AID 1347359). Note: 0% is about no effect. In short, it runs like this: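 HEK293 cells (500/well, DMEM + 10% FBS) were exposed to compounds in an 11-point series for 24 hours at 37 degrees C, then caspase-3/7 activity was read by Caspase-Glo DEVD luciferase luminescence after 15 min.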
A short description of assay [11]: HPAF-II 18hr Apoptosis Induction qHTS against the NCATS CANVASS Library (AID 1347360). Note: 0% is about no effect. In short, it runs like this: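 HPAF-II cells at 500/well were exposed for 18 h at 37 C to an 11-point compound series. Caspase-3/7 activity was read by Caspase-Glo luminescence after 15 min at RT.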
The target in assay [12] is Luciferin 4-monooxygenase (Photinus pyralis) (UniProt P08659). Put plainly: Firefly luciferase counterscreen qHTS: Assay Interference Panel against the NCATS CANVASS Library (AID 1347363). Note: 0% is about no effect. In short, it runs like this:
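Purified P. pyralis luciferase was added to compounds (11-point series) preincubated 15 min at room temperature with substrate containing 0.013 mM D-luciferin and 0.013 mM ATP; luminescence was read after 5 min.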

Assay [13] in a line: qHTS for ATAD5 Agonist screened against the NCATS CANVASS Library (AID 1347367).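 Note: luciferase reporter driven by ATAD5 which rises upon DNA damage; 0% is about no effect.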 In short, it runs like this:
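Luciferase reporter under ATAD5 control, stably integrated in HEK293T cells (2000/well). Compounds (11 points) incubated 16 h at 37C; viability read first by CellTiter-Fluor, then luminescence reporting ATAD5 activation. MMS positive control.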

Assay [14] is described as follows: MCF7 Cancer Cell Toxicity qHTS against the NCATS CANVASS Library (AID 1347369). In short, it runs like this: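 MCF7 cells (500/well) were exposed 72 h at 37 °C to compounds in an 11-point series. Viability was read as ATP content by CellTiterGlo luminescence.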
Assay [15] has as its target Nuclear receptor subfamily 1 group I member 3 (Homo sapiens) (UniProt Q14994). Briefly: qHTS for Constitutive Androstane Receptor (CAR) Antagonist screened against the NCATS CANVASS Library (AID 1347372).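 For activity change, negative = inhibition: cells stimulated with 50 nM CITCO agonist so inhibition reflects antagonism; % is set by controls: 0 for no effect and ±100 for the full control effect.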 Note: potency is the fitted concentration of half-maximal effect. In short, it runs like this:
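HepG2 cells stably carrying hCAR and a CYP2B6-2.2kb luciferase reporter were exposed to compounds plus 50 nM CITCO for 24hr at 37C. CAR activity was read by ONE-Glo luminescence, with viability measured first by CellTiter-Fluor.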

Assay [16] can be described thus: 10-beta competent E. coli microbial cell viability qHTS against the NCATS CANVASS Library (AID 1347376). Note: 0% is about no effect. In short, it runs like this:
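E. coli 10-beta, 0.2 OD; cpds 11-pt; o/n 37C, 5% CO2; BacTiter-Glo 20 min RT; luminescence (ATP) = viable cells. Daunomycin ctrl.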

Assay [17] is described as follows: qHTS for H2AX Agonists against the NCATS CANVASS Library (AID 1347378). Note: potency is the fitted concentration of half-maximal effect. In short, it runs like this: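 CHO-K1 cells (1000/well, overnight at 37C) exposed to compounds at several concentrations for 3 hr at 37C, 0.76% DMSO final. Lysates read by TR-FRET (phospho-H2AX S139 Eu-cryptate antibody / H2AX-d2 antibody) after 24 hr at room temperature; 665/615 nm ratio.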

Assay [18] is described as follows: Inflammasome Signaling qHTS Counterscreen: IL-1-beta AlphaLISA counterscreen against the NCATS CANVASS Library (AID 1347381).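 Note: cell-free check with purified IL-1β in medium and no THP-1 cells; 0% is about no effect.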 In short, it runs like this:
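Cell-free interference check: compounds added to medium spiked with 4 pg purified IL-1β. Anti-IL-1β acceptor beads (6 ug/mL) with 0.6 nM biotinylated antibody added for 1 h at RT, then streptavidin donor beads (24 ug/mL) for 30 min in the dark. AlphaLISA read at 680/615 nm.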

Assay [19] is described as follows: Cytotoxicity qHTS for assessment of Hepg2 cells membrane integrity screened against the NCATS CANVASS Library (AID 1347387). In short, it runs like this:
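qHTS, 11-pt conc. series, 0.59 nM - 46 uM final; HepG2 2000 cells/well, overnight attachment; 5 hr compound exposure 37C/5% CO2; CytoTox-ONE, 10 min RT; fluorescence ex560/em590 = LDH from damaged membranes.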

Assay [20] deals with Nuclear receptor subfamily 1 group I member 3 (Homo sapiens) (UniProt Q14994). Put plainly: qHTS for Constitutive Androstane Receptor (CAR) Agonist screened against the NCATS CANVASS Library (AID 1347373).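 Note: every well also contained 1.5 µM PK11195 alongside the test compound; 0% is about no effect.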 In short, it runs like this:
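HepG2-hCAR-CYP2B6 cells, 2500/well, attached 4hr; cpd + PK11195 1.5uM final; 24hr 37C 5% CO2. CellTiter-Fluor viability read, then ONE-Glo luminescence for CAR activation.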

Where [21] appears, read: measured here: PEO1 parental Z-AUC.

Each structure is given as a SMILES string. Results filed as inconclusive are left out. The source made the active and inactive calls. Unless noted, calls come from the whole dose curve; as a rule, active = well fitted curve in the direction sought with a large enough effect; inconclusive = small, poorly fitted or top-dose-only effect, or another doubt; inactive = no such curve, though single readings can be large; an effect the other way counts as inactive or inconclusive.

Chain of Luciferin 4-monooxygenase (Photinus pyralis) (P08659 whole entry, looked up): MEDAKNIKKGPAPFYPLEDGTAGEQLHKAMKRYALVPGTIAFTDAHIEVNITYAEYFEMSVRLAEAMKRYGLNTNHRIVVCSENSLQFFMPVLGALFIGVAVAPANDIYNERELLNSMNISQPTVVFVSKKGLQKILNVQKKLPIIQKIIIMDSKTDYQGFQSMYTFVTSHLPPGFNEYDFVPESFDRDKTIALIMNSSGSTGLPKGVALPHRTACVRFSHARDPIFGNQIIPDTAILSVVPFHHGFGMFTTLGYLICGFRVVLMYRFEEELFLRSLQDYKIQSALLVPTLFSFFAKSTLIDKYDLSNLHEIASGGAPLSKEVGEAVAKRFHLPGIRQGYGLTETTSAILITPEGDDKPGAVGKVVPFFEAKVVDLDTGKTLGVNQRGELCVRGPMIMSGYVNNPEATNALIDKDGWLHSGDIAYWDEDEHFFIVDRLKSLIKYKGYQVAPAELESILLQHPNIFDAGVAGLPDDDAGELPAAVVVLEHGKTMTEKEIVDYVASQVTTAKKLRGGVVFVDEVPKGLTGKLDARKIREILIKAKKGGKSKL
Chain of Nuclear receptor subfamily 1 group I member 3 (Homo sapiens) (Q14994 whole entry, looked up): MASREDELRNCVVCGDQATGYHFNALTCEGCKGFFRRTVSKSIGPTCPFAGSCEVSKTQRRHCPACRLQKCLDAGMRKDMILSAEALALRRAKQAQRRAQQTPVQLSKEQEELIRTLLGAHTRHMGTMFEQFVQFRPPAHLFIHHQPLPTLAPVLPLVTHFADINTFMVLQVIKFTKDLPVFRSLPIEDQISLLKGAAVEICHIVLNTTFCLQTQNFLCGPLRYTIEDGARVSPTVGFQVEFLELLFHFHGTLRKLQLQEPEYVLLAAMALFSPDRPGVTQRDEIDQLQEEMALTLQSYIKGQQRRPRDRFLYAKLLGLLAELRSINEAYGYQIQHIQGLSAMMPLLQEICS
Chain of Glutathione peroxidase 1 (Homo sapiens) (P07203 whole entry, looked up): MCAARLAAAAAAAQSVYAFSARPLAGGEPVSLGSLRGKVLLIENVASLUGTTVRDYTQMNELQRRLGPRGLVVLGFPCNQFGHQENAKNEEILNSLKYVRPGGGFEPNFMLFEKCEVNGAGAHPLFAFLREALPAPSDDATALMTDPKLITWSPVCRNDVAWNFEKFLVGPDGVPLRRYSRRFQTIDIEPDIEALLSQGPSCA
Chain of Phospholipid hydroperoxide glutathione peroxidase GPX4 (Homo sapiens) (P36969 whole entry, looked up): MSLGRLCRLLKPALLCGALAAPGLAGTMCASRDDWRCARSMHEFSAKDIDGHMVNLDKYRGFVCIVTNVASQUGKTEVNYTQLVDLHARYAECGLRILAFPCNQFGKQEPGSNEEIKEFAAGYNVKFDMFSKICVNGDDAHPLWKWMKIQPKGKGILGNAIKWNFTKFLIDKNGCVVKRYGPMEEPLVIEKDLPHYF

For the molecule `CN[C@@H](C)C(=O)N[C@@H]1C(=O)N(Cc2c(C)ccc3ccccc23)c2ccc(C#N)cc2N(C(C)=O)[C@H]1C`, the Potency entry in [1] was “inactive”.

Turning to `CS[C@H]1SC[C@@H]2C(=O)N(C)[C@H](C(C)C)C(=O)OC[C@H](NC(=O)c3cnc4ccccc4n3)C(=O)N[C@H](C)C(=O)N(C)[C@H]1C(=O)N(C)[C@H](C(C)C)C(=O)OC[C@H](NC(=O)c1cnc3ccccc3n1)C(=O)N[C@H](C)C(=O)N2C`, the Potency in assay [1] was 0.0104 µM (active); in [2] it was 0.0015 µM (active); in assay [3] it was 0.001 µM (active); in [6], 0.0087 µM (active); in assay [7], 0.0125 µM (active). Besides, the Potency entry in assay [4] and in assay [5] was “inactive” in each case. In addition, the Z-AUC was -3.58 in assay [6] (setting [21]) and -3.11 in assay [6] (measured here: PEO4 Z-AUC). Moreover, the activity change, negative = inhibition in [7] was 4.37% (inactive).

With `C[C@H]1CCC2(OC1)O[C@H]1C[C@H]3[C@@H]4CC(=O)[C@]5(O)C[C@H](O)CC[C@@]5(C)[C@H]4CC[C@@]3(C)[C@H]1[C@H]2C` (stereo partly drawn), the result in assay [8], in assay [16], in assay [18] and in [19] was inactive. The Potency entry in assay [9], in assay [10], in [11], in assay [12], in assay [13] and in assay [14] was “inactive” in each case. Moreover, the Potency result in [15] and in assay [17] was “inactive” each time.

Take `CC[C@H]1[C@@H](C)[C@@H](c2cc(OC)c(OC)cc2OC)[C@H](C)[C@@H](c2cc(OC)c(OC)cc2OC)[C@@]12C=C(OC)C(=O)C=C2OC`: the result in assay [8], in [16], in [18] and in assay [19] was inactive. Also, the Potency result in [9], in [10], in assay [12], in assay [13], in assay [14] and in assay [15] was “inactive” each time. The Potency result in assay [20] was “inactive”.

On to `C=C1C(=O)O[C@H]2[C@H]1CCC(C)=C1CC[C@@](C)(O)[C@@H]12`, for which the molecule was classed as inactive in assay [8], in [16], in assay [18] and in [19]. Further, the Potency result in [9], in [10], in [11], in assay [12], in assay [13] and in assay [15] was “inactive” throughout. Also, the Potency entry in assay [20] is “inactive”. The Potency in assay [17] is 27.3 µM (active).

For `C=C1C[C@H]2O[C@@H]3[C@@H]4[C@H](CC[C@@](C)(O)[C@@H]42)[C@H](C)COC3(C)[C@@H](OC(=O)CCCCCCC)CC1=O` (stereo partly drawn), the call in [8], in [16], in assay [18] and in assay [19] was inactive. The Potency result in assay [10], in assay [11], in [12], in [13], in assay [14] and in [15] was “inactive” throughout. Also, the Potency result in assay [20] and in assay [17] was “inactive” in each case.

In the case of `O=C(/C=C\n1cnc(-c2cc(C(F)(F)F)cc(C(F)(F)F)c2)n1)NNc1cnccn1`, the Potency in assay [1] is 7.39 µM (active); in assay [2] it was 2.63 µM (active); in [3], 2.09 µM (active); in assay [7] it was 0.625 µM (active). For the same molecule, the Potency entry in assay [4] is “inactive”. Also, the Z-AUC in assay [6] was -0.586 (inactive); in assay [6] (setting [21]), -2.16; in assay [6] (measured here: PEO4 Z-AUC), -1.63. Further, the activity change, negative = inhibition in assay [7] was -1.81% (inactive).

Consider `CO[C@@H]1[C@H](O)[C@@H](C)O[C@@H](OC[C@@H]2C(C)OC(=O)/C=C/[C@H](C)C(O[C@@H]3O[C@H](C)CC4(OC(=O)O[C@@H]4C)C3O)[C@@H](C)CC(C)C(=O)/C=C/[C@H]3OC23)[C@@H]1OC` (stereo partly drawn), for which the outcome in assay [8], in assay [16], in assay [18] and in assay [19] was inactive. Further, the Potency result in [11], in [12], in [13], in assay [14], in [20] and in assay [17] was “inactive” each time. The Potency in [15] is 20.9 µM (active).

These data come from PubChem BioAssay (NCATS).
